# According to ChEMBL document CHEMBL4513216, “Probing the Open Global Health Chemical Diversity Library for Multistage-Active Starting Points for Next-Generation Antimalarials” (ACS Infect Dis, 2020):
# Hit rate of the full screen: of about 69,000 compounds, about 8,600 (12%) showed an effect of 50% or more. The sample holds strong results, similar compounds and a random draw of the others, so the mix is not that of the screen.
# Test system: Plasmodium berghei
# Test: Screen against P. berghei liver stage (PbLuc), transformed with Luciferase, at 10uM
# Assay type: functional, HepG2
# Conditions: tested at 10 uM
row,SMILES,INHIBITION [%]
1,NC(=O)NC(=O)C(c1ccccc1)N1CCN(Cc2ccsc2)CC1 (stereo not drawn),4.52
2,Cc1ncccc1CNCC1CCc2nnc(C(C)C)n2C1 (stereo not drawn),29.8
3,COc1cccc2c1OCC(NCc1cnn(-c3ccccc3)c1)C2 (stereo not drawn),62.8
4,CC(C)(C)c1ncc(C(=O)NCCSc2ccccn2)c(O)n1,69.1
5,CC(C)NC(=O)CN(C)C(=O)c1c(Cl)c2ccccc2n1C,15.8
6,CS(=O)(=O)N1CCO[C@H]2[C@@H](Oc3ncccc3F)CC[C@@H]21,32.2
7,COc1cccc2sc(N(C)CC(=O)NCc3nc(C)no3)nc12,-14.9
8,Cn1nc(Cn2cccc2)c2c1CN(Cc1ccsc1)C2,-5.08
9,Cc1cccnc1CNC(=O)CC1C(=O)NCCN1CC(C)(C)C (stereo not drawn),6.29
10,CN(CC(=O)N1CCOCC(CO)C1)Cc1ccc(F)cc1 (stereo not drawn),-12.1
11,Cc1nc(C)c(S(=O)(=O)NC(=O)c2ccoc2)s1,64.4
12,CN(CC(=O)N(C)C1CC1)C1CCN(c2ccc(Cl)cc2)CC1,29
13,CCOc1ncccc1C(=O)N(C)C1CCN(c2ccccn2)CC1,15.6
14,CC(C(=O)NCc1ccc(N2CCCCC2)nc1)n1cncn1 (stereo not drawn),7.12
15,Cc1csc(Nc2cc(C3CN(C(C)C)C3)nc(C)n2)n1,37.8
16,CS(=O)(=O)N1CCC2(CC1)CC(NCc1ccccn1)c1ccccc12 (stereo not drawn),45.7
17,Cc1nccn1CC1CCCN1CCCc1nc(-c2cccs2)no1 (stereo not drawn),68.4
18,CCc1ccc(NC(=O)N2C[C@@H]3C[C@H](C(=O)NC)[C@H](C2)O3)cc1,15
19,O=C1CSC(c2ccc(Cl)cc2Cl)c2c(n(C3CCOCC3)[nH]c2=O)N1 (stereo not drawn),54.5
20,Cc1c(Cl)cc(C(=O)N(CCO)Cc2nccn2C)cc1Cl,-8.47

row,SMILES,INHIBITION [%]
1,O=C([C@@H]1COC[C@H]2CN(CC3CC3)C[C@H]21)N1CCC(F)CC1,12.7
2,O=C(c1ccccc1)N1CCS(=O)(=O)[C@@H]2CCNCC[C@@H]21,38.2
3,COc1cccc(C2SCC(=O)Nc3ccsc32)c1 (stereo not drawn),3.68
4,CC(=O)N1CCCC(Cc2cnc(C(=O)N3CCC(C)CC3)cn2)C1 (stereo not drawn),6.32
5,Cc1nc(N2CCOCC2)sc1C(=O)NCC(C)(C)N1CCCCC1,-4.87
6,CC(=O)c1ccc(S(=O)(=O)Nc2cnn(C3CCOCC3)c2)cc1,-24.1
7,O=C(c1cnccn1)N1CCC(CN2CCOCC2)CC1,30
8,Cc1cccc(C)c1OCCNC(=O)C(C)n1cncn1 (stereo not drawn),-42.3
9,CCn1ncc2c1C(COCC1CC1)N(C(=O)c1ccncn1)CC2 (stereo not drawn),9.34
10,O=C(c1cnccn1)N1CCc2onc(CN3CCOCC3)c2C1,45.5
11,O=C(c1ccc(F)c(F)c1)N1CCC(Cn2cc(CO)nn2)CC1,33.4
12,CCN(CC)CCN1CCO[C@H]2[C@@H](OCc3ccncc3)CC[C@@H]21,29
13,Cc1nc(CN(C)C2CCN(CC3CCCCC3)C2)no1 (stereo not drawn),63.4
14,CC(=O)NS(=O)(=O)c1ccc(F)c(C(F)(F)F)c1,54.7
15,O=C(c1ccc(F)cc1)N1CCN2C[C@H](Oc3cccnc3)C[C@H]2C1,44.2
16,Cn1cc(C2COC3(CCN(C(=O)c4ccc(F)cc4)CC3)C2)cn1 (stereo not drawn),18.2
17,CCS(=O)(=O)N1CC[C@H](OC)[C@@H]1Cc1ccncc1,28.4
18,COC(=O)c1cccnc1N1CCC(Oc2cccc(F)c2)CC1,58.4
19,Cc1cc(CNc2ccnn2C)ccc1-n1cncn1,62.8
20,CC(C)NS(=O)(=O)c1cc(C(=O)O)cc(-c2ccccc2C#N)c1,53.8

row,SMILES,INHIBITION [%]
1,Cc1cccc(CN2CCC3(CCCN(C(=O)NC(C)C)C3)C2=O)n1 (stereo not drawn),8.67
2,COc1ccccc1COCC(O)CN1CCC(c2ccn[nH]2)CC1 (stereo not drawn),46.2
3,COCCn1nc(C(=O)N(C)Cc2ccc3ccccc3c2)ccc1=O,43.4
4,Cc1cnc(N2CCC3(C2)C(=O)N(C)CCN3Cc2cccnc2)nc1 (stereo not drawn),-50.6
5,O=C(CNc1ccc(OC2CCOC2)cc1)NCc1cccs1 (stereo not drawn),59.8
6,CNC(=O)[C@H]1CO[C@H]2CCN(Cc3ccc4ccccc4n3)C[C@H]2C1,50
7,O=C(c1ccnnc1)N1CCc2ncnc(C3CCOC3)c2CC1 (stereo not drawn),38.1
8,Cc1[nH]nc2ncc(C(=O)N3CCN(CCC(C)C)CC3)cc12,23.7
9,Cc1nc(CN2CCC3(CCN(C(=O)c4ccoc4C)CC3)C2)cs1,66.2
10,O=C(NC1CC1)[C@H]1C[C@H]2OCC[C@H]2N(Cc2ccc3ccccc3n2)C1,38.1
11,COc1ccc(CNC2CCC(O)CC2)cc1OCCCC#N (stereo not drawn),17.8
12,Cc1ccc(CN2Cc3ccccc3OC3(CCC(CO)CC3)C2)o1 (stereo not drawn),44.1
13,Cc1nn(C)c(N(C)C)c1CNCc1ccnc(N2CCCCC2)c1,-56.7
14,CCc1nnc(CNC(=O)CCN2CCN(c3cccc(C)c3)CC2)s1,52.1
15,CCn1cnnc1CNC(=O)c1ccc(Cl)cc1F,36.2
16,O=C(NCCNc1ccc(C(F)(F)F)cn1)c1cc(Cl)ccc1F,37.3
17,CC1(NC(=O)Cc2csc(NC(=O)c3ccccc3)n2)CCS(=O)(=O)C1 (stereo not drawn),-14.2
18,COCCOc1cccc(CNC(=O)CN2CCN(C)CC2C)c1 (stereo not drawn),17.883
